# Screening data as filed in PubChem.
# Dicer inh = inhibitors of Dicer pre-microRNA processing, primary screen, biochemical, cat-ELCCA, chemiluminescence | z-score at 25 µM | Endoribonuclease Dicer (Homo sapiens), Q9UPY3 | AID 1347074, 2019 | 47,000 compounds, 6% hits | cat-ELCCA pre-miR-21 Dicer processing; hits give high values; in the data active means z-score above about 3, passing the limit was not always enough;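 further: plate controls were vehicle for no effect and no enzyme for full effect; higher signal means more uncleaved substrate so more Dicer inhibition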
# An asterisk follows results filed as active. The sample as a whole holds a higher share of hits than the screen did.
SMILES,Dicer inh
CC(C)(C)c1ccc(NC(=O)Nc2nnc(C3CC3)s2)cc1,0.08
CCCNC(=O)NCCN1CCNC1=O,-0.07
COc1ccc(COC(=O)C2=C(C)NC3=C(C(=O)CCC3)C2c2cc(Cl)c(O)c(OC)c2)cc1 (centres undefined),0.24
CCCN1C(=O)C(=O)c2cc(Br)ccc21,-0.64
CCCC1=C(C(=O)OCC)C(c2ccccc2F)n2c(nc3ccccc32)N1 (centres undefined),0.12
Cc1cc([N+](=O)[O-])cnc1Sc1ccc(Cl)cc1,-0.68
O=C(O)c1nc(-c2ccccc2)n(-c2ccccc2)n1,5.4*
COc1ccc(Nc2c3c4c(c(Br)ccc4n(C)c2=O)C(=O)c2ccccc2-3)cc1,0.38
CCOC(=O)/C(=N\Nc1cccc(C)c1)c1csc(N)n1,4*
COc1cc(NC(=S)N(N)CCO)c(OC)cc1Cl,0.81
Cc1ccc(-n2c(=O)[nH]c3c(cnn3-c3ccccc3)c2=O)cc1,27
COc1ccc(C2=Nc3ccccc3SC(c3cccc(O)c3)C2)c(O)c1 (centres undefined),-0.77
COc1ccc(/C(O)=C2\C(=O)C(=O)N(CCN(C)C)C2c2ccc(OC)cc2)cc1 (centres undefined),2
CCN1C(=O)C2(/C(=C(/O)c3ccc4c(c3)CC(C)O4)C(=O)C(=O)N2CCCN(C)C)c2ccccc21 (centres undefined),4.3*
O=S(=O)(Nc1ccc(C(F)(F)F)cc1Cl)c1cc(Br)c(Cl)s1,0.4
CC(C)COC(=O)Cn1nnc2sc3c(c2c1=O)CCC(C)C3 (centres undefined),3
CCC(=O)Oc1c(C)cc(O)c2ccccc12,-1.2
O=C(CSC1=NCCS1)NC1Cc2ccccc2C1,0.6
OC(CN1CCN(Cc2ccc3c(c2)OCO3)CC1)Oc1ccc(C(F)(F)F)cc1 (centres undefined),-2.7
CC1=NN(c2nc(C)cc(C)n2)C(=O)C1C (centres undefined),1.1
Nc1ccc(Cl)c(-c2nc3ccccc3[nH]2)c1,0.01
COc1ccc(-c2csc(Nc3ccc(C)cn3)n2)cc1OC,1.1
O=C(O)c1ccc(-n2nnnc2SCc2ccccc2Br)cc1,0.34
COc1ccc(Nc2sc(C(C)=O)cc2[N+](=O)[O-])cc1,1.4
CCOC(=O)/C(C#N)=C(\N=C(\N)c1cccc(C)c1)Nc1ccc(Cl)cc1,-0.11
SMILES,Dicer inh
CCOC(=O)Cc1c(SC)c2ccccc2n1C,2.1
Cc1ccc(/C=C2\NC(=S)NC2=O)cc1,4.7*
C=CCN1C(=O)C(O)(CC(=O)c2ccc(CC)cc2)c2ccccc21 (centres undefined),3.2*
O=C1CCC(c2ccccc2)C(O)=C1C=Nc1ccc(Cl)cc1 (centres undefined),1.6
COc1ccc(N=C2SCC(=O)N2CCc2ccc(OC)c(OC)c2)cc1,2.3
COc1c(Br)cc([N+](=O)[O-])c(OC)c1C(=O)NC(=O)Nc1c(Cl)cc([N+](=O)[O-])cc1Cl,1.1
Cn1cc(Cl)c(/C=C(\C#N)C(=O)c2ccc(Cl)cc2)n1,0.36
CCOc1nc2ccccc2nc1OCC,0.29
O=C(NCc1c(Cl)cccc1Oc1ccccc1)Nc1ccc(OCc2ccccc2)cc1,-2.1
O=C1OC(/C=C/c2ccccc2)=NC/1=C/c1ccccc1Cl,1.5
Cc1ccn2c(-c3csc(Nc4ccc(S(=O)(=O)Nc5cc(C)on5)cc4)n3)c(C)nc2c1,2.7
COc1ccc(OCc2nc(-c3ccccc3Cl)no2)cc1,0.3
O=S(=O)(c1ccc(F)cc1)N(Cc1ccccc1)c1ccccn1,2.8
COc1ccc(C2=NN3C(C2)c2cc(Br)ccc2OC3c2cccnc2)cc1 (centres undefined),4.2*
COc1ccccc1C1CC(=O)C2=C(C1)NC(C)=C(C(=O)OC1CCCC1)C2c1cccs1 (centres undefined),0.36
O=C(CNc1cc(C(F)(F)F)cc(C(F)(F)F)c1)c1ccc(Cl)cc1,1.2
O=S(=O)(CC(O)COc1ccc(Cl)cc1Cl)c1ccc(Cl)cc1 (centres undefined),-1.3
CC(C)Cn1c(NC2CCCCC2)nc2c1c(=O)[nH]c(=O)n2C,0.18
COC(=O)C1=C(C)N(c2ccc(Cl)cc2)C(=O)C1,6.6
Cc1ccc(-c2nc(/N=C/N(C)C)sc2C)cc1Cl,-0.43
O=C(O)c1ccccc1C(=O)Nc1ncccc1OCc1ccc(Cl)c(Cl)c1,-0.62
Clc1cccc(Cl)c1CSc1ncc2ccccn12,1.2
COC(=O)Cc1nc(NC(=O)C2CCC2C(=O)O)sc1C (centres undefined),3.3*
COC(=O)c1scc(S(=O)(=O)Cc2ccco2)c1NN=C(C#N)C#N,4.8*
CC1=NN(c2ccc(N=Cc3ccc(N(C)C)cc3)cc2)C(=O)C1,-5.9
SMILES,Dicer inh
CC(=O)N(C(C)=O)c1cc(C)c(C#N)c2nc3ccccc3n12,0.32
CSc1nc2ccccc2n1CCOc1ccc(Cl)cc1,0.23
CC(C)c1nc2sc3c(NCCCN(C)C)ncnc3c2c2c1COC(C)(C)C2,0.35
COc1ccc(C2CC(=O)C3=C(C2)Nc2ccccc2NC3c2ccc(OC)cc2)cc1 (centres undefined),4.5*
S=c1[nH]nc(-c2ccncc2)n1Cc1ccccc1,1.2
O=C1N(CCc2ccccc2)c2ccc(Cl)cc2C1(O)c1c[nH]c2ccccc12 (centres undefined),1.6
CCCc1nc(N)c(C#N)c(-c2ccc(Cl)cc2)c1CC,1.6
Cc1[nH]c2ccccc2c1C1(O)C(=O)N(Cc2ccc3c(c2)OCO3)c2ccccc21 (centres undefined),3.9*
Cc1onc(-c2c(Cl)cccc2Cl)c1C(=O)NC(C)(C)CC(C)(C)C,0.53
CCOC(=O)c1c(NC(=O)CSc2nc3ccccc3s2)sc2c1CCC2,0.23
CN1C(=O)C(O)(CC(=O)c2ccccc2)c2ccccc21 (centres undefined),2
Cc1ccc(S(=O)(=O)NNC(=O)c2[nH]c3ccc([N+](=O)[O-])cc3c2-c2ccccc2)cc1,6.7*
COC(=O)c1scc(S(=O)(=O)Cc2cccs2)c1N/N=C(\C#N)S(=O)(=O)c1cccs1,6
N#Cc1cnc(N2CCN(c3ccccc3)CC2)nc1N,-0.2
Fc1ccccc1Nc1nc(-c2ccccn2)cs1,1.7
CCCC(=O)N(c1ccc2oc(=O)sc2c1)S(=O)(=O)c1ccc(Cl)cc1,2.1
NCC(c1ccccc1)c1c[nH]c2ccccc12 (centres undefined),-0.35
Cc1nc(SCC(=O)O)c([N+](=O)[O-])[nH]1,1.5
COc1ccc(OC)c(NC(=O)C(=O)NN)c1,-1.4
CC1=C(C(=O)OC2CCCC2)C(c2cccc(O)c2)C2=C(CC(c3cccs3)CC2=O)N1 (centres undefined),1.7
c1ccc(-n2cnc3cc(NCc4ccco4)ccc32)cc1,4.7*
CC(=O)Nc1nc(C)c(-c2csc(Nc3ccccn3)n2)s1,-0.82
CSc1nc(C)nc(N(C)C)c1C#N,-0.5
COc1ccc(S(=O)(=O)NCc2ccc3c(c2)OCO3)cc1OC,3.6*
C(=C\c1ccco1)/C1=NN(Cc2ccccc2)CC1,0.78
SMILES,Dicer inh
Cc1cc(C)c(Nc2nnns2)c(C)c1,-2.2
O=C(O)CCC(=O)c1ccc2c(c1)NC(=O)CO2,-0.6
COc1ccc(NC(=O)CC(C)(C)Sc2ccc(Cl)cc2)cc1,0.97
Clc1ccc(Sc2c(Cl)cncc2Cl)cc1,-2.8
CSc1ccc(C2Nc3ccccc3NC3=C2C(=O)CC(c2ccccc2)C3)cc1 (centres undefined),2.1
O=S(=O)(Nc1ccc2c(c1)OCCO2)c1cc(S(=O)(=O)c2ccccc2)cs1,2.4
Cc1ccc(Nc2nc(-c3ccc(O)cc3)cs2)nc1,4.4*
CC(C)Cn1c(NCCN(C)C)nc2c1c(=O)[nH]c(=O)n2C,4.3*
COc1ccc(C2C(C(=O)OCCOC(C)C)=C(C)NC3=C2C(=O)CC(C)(C)C3)cc1O (centres undefined),0.53
